# Source: the antibiotic and cytotoxicity screens of Wong et al. (2023)
# Hit rate of the full screen: of about 39,000 compounds, about 3,300 (8.5%) were called active. The list comes from a sample in which actives are over-represented; it also holds similar structures and randomly drawn compounds.
# System: HepG2
# Assay: cytotoxicity call (relative viability < 0.9)
# Details: 10 µM
row,Compound,cytotoxicity call
1,C[C@H](CO)N1C[C@H](C)[C@H](CN(C)S(=O)(=O)c2cccs2)OCCCC[C@H](C)Oc2ccc(NC(=O)CCC(F)(F)F)cc2C1=O,inactive
2,Cc1noc(C)c1NC(=O)N(C)C[C@@H]1Oc2ccc(NS(=O)(=O)c3c(C)noc3C)cc2C(=O)N([C@H](C)CO)C[C@@H]1C,inactive
3,O=C1c2c(O)cccc2C(C2OC(CO)C(O)C(O)C2O)c2cc(CO)cc(O)c21 (stereo not drawn),active
4,O=C(O)c1cc(O)c2c(O)c3c(O[C@H]4O[C@H](CO)[C@@H](O)[C@H](O)[C@H]4O)cccc3c(-c3c4cc(C(=O)O)cc(O)c4c(O)c4c(O[C@H]5O[C@H](CO)[C@@H](O)[C@H](O)[C@H]5O)cccc34)c2c1,active
5,CO[C@H]1CN(C)C(=O)c2ccc(NC(=O)Nc3ccccc3F)cc2OC[C@H](C)N(Cc2ccccc2C(=O)O)C[C@@H]1C,inactive
6,Cn1c(=O)c2[nH]c(C3CCCC3)nc2n(C)c1=O,inactive
7,C[C@H]1CNC(=O)[C@@H](CC(=O)N(CCOC(=O)NCCCCCC(=O)NO)Cc2ccccc2)C/C=C/CC[C@H](NC(=O)OC(C)(C)C)C(=O)O1,inactive
8,Cc1ccc(S(=O)(=O)Nc2ccc3c(c2)C(=O)N([C@@H](C)CO)C[C@H](C)[C@@H](CN(C)C(=O)Cc2ccccc2)OCCCC[C@H](C)O3)cc1,inactive
9,COc1ccc(NC(=O)Nc2ccc3c(c2)C(=O)N([C@H](C)CO)C[C@@H](C)[C@@H](CN(C)Cc2ccc(-c4ccccc4)cc2)O3)cc1,active
10,Cc1noc(C)c1NC(=O)Nc1ccc2c(c1)C(=O)N([C@@H](C)CO)C[C@@H](C)[C@@H](CN(C)S(C)(=O)=O)O2,inactive
11,O=C(/C=C/c1ccc(O)c(O)c1)O[C@H]1[C@H](O)C[C@](O)(C(=O)O)C[C@H]1OC(=O)/C=C/c1ccc(O)c(O)c1,inactive
12,COc1ccc(NC(=O)N(C)C[C@H]2OCCCC[C@H](C)Oc3ccc(NC(=O)Nc4ccccc4)cc3C(=O)N([C@@H](C)CO)C[C@H]2C)cc1,inactive
13,C[C@@H]1CN([C@H](C)CO)C(=O)Cc2cc(NC(=O)Nc3ccccc3)ccc2O[C@@H]1CN(C)S(=O)(=O)c1cn(C)cn1,inactive
14,C[C@H](CO)N1C[C@H](C)[C@@H](CN(C)Cc2ccc(C(=O)O)cc2)Oc2ncc(C#CCN(C)C)cc2C1=O,inactive
15,C[C@@H]1CN([C@@H](C)CO)C(=O)c2cc(NC(=O)CCCN(C)C)ccc2O[C@H]1CN(C)Cc1ccc(Oc2ccccc2)cc1,inactive
16,C[C@@H]1CN([C@@H](C)CO)C(=O)c2cc(NC(=O)CCC(F)(F)F)ccc2O[C@@H]1CN(C)Cc1ccc(Oc2ccccc2)cc1,active
17,Cc1ccc(S(=O)(=O)N(C)C[C@H]2Oc3ccc(NS(=O)(=O)c4cn(C)cn4)cc3CC(=O)N([C@H](C)CO)C[C@@H]2C)cc1,inactive
18,O=c1[nH]c(=O)c2ccccc2[nH]1,inactive
19,Cc1noc(C)c1NC(=O)Nc1ccc2c(c1)CC(=O)N([C@@H](C)CO)C[C@H](C)[C@H](CN(C)Cc1ccc(-c3ccccc3)cc1)O2,inactive
20,C[C@@H]1CN([C@@H](C)CO)C(=O)c2cc(NC(=O)CCCN(C)C)ccc2O[C@@H]1CN(C)Cc1ccc(Oc2ccccc2)cc1,active
21,COc1ccc2c3c([nH]c2c1)[C@@H](CO)N(Cc1ccncc1)C[C@]13CCN(CC1)Cc1ccc(cc1)-c1ccccn1,inactive
22,COCC(=O)N(C)C[C@@H]1Oc2cc(C#Cc3ccccc3)ccc2S(=O)(=O)N([C@@H](C)CO)C[C@H]1C,inactive
23,C[C@H]1CN([C@@H](C)CO)C(=O)c2cccc(NS(=O)(=O)c3ccc(F)cc3)c2O[C@@H]1CN(C)Cc1ccc(Oc2ccccc2)cc1,inactive
24,CNC[C@@H]1Oc2cc(C#CCN(C)C)ccc2S(=O)(=O)N([C@H](C)CO)C[C@@H]1C,inactive
25,C[C@H](CO)N1C[C@H](C)[C@H](CN(C)C(=O)Nc2ccc3c(c2)OCO3)OCCCC[C@H](C)Oc2ccc(NC(=O)c3ccncc3)cc2C1=O,inactive

row,Compound,cytotoxicity call
1,C[C@H]1CN([C@@H](C)CO)C(=O)c2c(c3ccccc3n2C)-c2ccccc2CO[C@@H]1CN(C)Cc1ccc(C(F)(F)F)cc1,inactive
2,CCCCC(=O)C1CCC(c2ccc(Cl)cc2)CC1 (stereo not drawn),inactive
3,COc1ccc(S(=O)(=O)Nc2ccc3c(c2)C(=O)N([C@H](C)CO)C[C@H](C)[C@H](CN(C)Cc2ccc4c(c2)OCO4)OCCCC[C@H](C)O3)cc1,active
4,COc1ccc(NC(=O)Nc2cccc3c2O[C@@H](CN(C)Cc2ccc(-c4ccccc4)cc2)[C@H](C)CN([C@H](C)CO)C3=O)cc1,active
5,COc1ccc2c3c(n(c2c1)C)[C@@H](CO)N(Cc1cc(cc(c1)OC)OC)C[C@]13CN(C1)C(=O)CN1CCOCC1,inactive
6,Cc1cc(O)c(C(=O)/C=C/N(C)C)c(=O)o1,inactive
7,C[C@@H]1CN([C@@H](C)CO)C(=O)c2cc(NC(=O)C3CCCCC3)ccc2O[C@@H](C)CCCCO[C@H]1CN(C)CC1CCCCC1,active
8,C[C@H](CO)N1C[C@H](C)[C@@H](CN(C)C(=O)NC2CCCCC2)Oc2ccc(NC(=O)Nc3ccc(C(F)(F)F)cc3)cc2C1=O,inactive
9,C[C@H]1CCCCO[C@H](CN(C)Cc2ccc3c(c2)OCO3)[C@@H](C)CN([C@@H](C)CO)C(=O)c2cc(NC(=O)Nc3cccc4ccccc34)ccc2O1,active
10,C[C@H](CO)N1C[C@H](C)[C@H](CN(C)C(=O)c2ccccc2)OCCCC[C@H](C)Oc2ccc(NC(=O)Nc3cccc4ccccc34)cc2C1=O,inactive
11,C[C@@H]1CN([C@@H](C)CO)C(=O)c2cccc(NS(=O)(=O)c3ccc(Cl)cc3)c2O[C@H]1CN(C)C(=O)Nc1ccc(C(F)(F)F)cc1,inactive
12,CO[C@H]1O[C@H](CO)[C@@H](OC(=O)Nc2ccccc2)[C@@H]2OC(=O)[C@H](Cc3cccc(Br)c3)C/C=C/C[C@@H](Cc3cccc(Br)c3)C(=O)O[C@@H]12,inactive
13,C=CCC[C@H](Cc1ccc(F)cc1)C(=O)OC[C@H](Cc1c[nH]c2ccccc12)NC(=O)[C@H](CC=C)CC(=O)N[C@@H](CO)Cc1ccccc1,inactive
14,Cc1ccc(S(=O)(=O)N(C)C[C@@H]2OCCCC[C@@H](C)Oc3ccc(NC(=O)NC4CCCCC4)cc3C(=O)N([C@@H](C)CO)C[C@@H]2C)cc1,inactive
15,Cc1ccc(S(=O)(=O)Nc2ccc3c(c2)C(=O)N([C@@H](C)CO)C[C@H](C)[C@H](CN(C)C(=O)NC2CCCCC2)OCCCC[C@@H](C)O3)cc1,inactive
16,COc1cc2c(cc1OC)CN(C(=O)[C@H]1[C@@H]3C(=O)O[C@@H](c4ccccc4)[C@@H](c4ccccc4)N3[C@@H](c3ccc(OCCO)cc3)[C@]13C(=O)Nc1ccc(C#CC4(O)CCCCCC4)cc13)CC2,inactive
17,C[C@@H]1CCCCO[C@@H](CN(C)Cc2ccncc2)[C@H](C)CN([C@@H](C)CO)C(=O)c2cc(NC(=O)CCCCCC(=O)Nc3ccccc3N)ccc2O1,inactive
18,CCCCCCCc1c(C)c(O)cc2c1[nH]c1ccccc12,inactive
19,C[C@H]1CN([C@@H](C)CO)C(=O)c2cc(NC(=O)CCCN(C)C)ccc2O[C@@H]1CN(C)Cc1ccc2c(c1)OCO2,inactive
20,COc1ccc(NC(=O)N(C)C[C@@H]2Oc3ccc(NC(=O)CCCCCC(=O)Nc4ccccc4N)cc3CC(=O)N([C@@H](C)CO)C[C@@H]2C)cc1,inactive
21,O=C(Nc1ccc2ccccc2c1)c1ccc(Cl)cc1Cl,inactive
22,C[C@@H]1CN([C@@H](C)CO)C(=O)CCCn2cc(nn2)CO[C@H]1CN(C)C(=O)Nc1ccc2c(c1)OCCO2,inactive
23,O=C1O[C@@H](c2ccccc2)[C@@H](c2ccccc2)N2[C@@H](c3ccc(OCCO)cc3)[C@]3(C(=O)Nc4ccc(C#CC5=CCCCC5)cc43)[C@@H](C(=O)N3CCN(c4ncccn4)CC3)[C@H]12,inactive
24,CC(C)(C)c1csc(-c2ccc(-c3cccs3)s2)n1,inactive
25,COC(=O)C1C(O)CCC2CN3CCc4c([nH]c5ccccc45)C3CC21.Cl (stereo not drawn),inactive

row,Compound,cytotoxicity call
1,C[C@@H]1CCCCO[C@H](CN(C)S(=O)(=O)c2ccc(F)cc2)[C@H](C)CN([C@@H](C)CO)C(=O)c2cc(NC(=O)Nc3ccc(C(F)(F)F)cc3)ccc2O1,active
2,Cc1ccc(S(=O)(=O)Nc2ccc3c(c2)C(=O)N([C@@H](C)CO)C[C@@H](C)[C@H](CN(C)C(=O)Nc2ccc4c(c2)OCO4)OCCCC[C@@H](C)O3)cc1,inactive
3,C[C@H]1CN([C@@H](C)CO)C(=O)c2cc(C#Cc3ccccc3)cnc2O[C@@H]1CN(C)S(=O)(=O)c1ccccc1F,inactive
4,C[C@@H]1CN([C@H](C)CO)C(=O)c2cc(NC(=O)Nc3ccc(C(F)(F)F)cc3)ccc2O[C@@H](C)CCCCO[C@@H]1CN(C)C(=O)NC1CCCCC1,inactive
5,Cc1noc(C)c1NC(=O)N(C)C[C@@H]1Oc2ccc(NC(=O)c3ccncc3)cc2CC(=O)N([C@H](C)CO)C[C@@H]1C,inactive
6,C[C@H](CO)N1C[C@H](C)[C@@H](CN(C)Cc2ccc3c(c2)OCO3)Oc2c(NC(=O)C3CCOCC3)cccc2C1=O,inactive
7,Cc1noc(C)c1NC(=O)Nc1ccc2c(c1)C(=O)N([C@@H](C)CO)C[C@@H](C)[C@H](CN(C)Cc1ccc(Cl)c(Cl)c1)OCCCC[C@@H](C)O2,active
8,COc1cccc(S(=O)(=O)Nc2ccc3c(c2)OC[C@H](C)N(C(=O)Cc2cccnc2)C[C@H](C)[C@@H](OC)CN(C)C3=O)c1,inactive
9,COCC(=O)N1C[C@H](C)[C@@H](OC)CN(C)C(=O)c2ccc(NC(=O)c3ccc(F)cc3)cc2OC[C@H]1C,inactive
10,C[C@@H]1CN([C@@H](C)CO)C(=O)c2cc(NC(=O)c3ccncc3)ccc2O[C@@H](C)CCCCO[C@@H]1CN(C)C(=O)NC1CCCCC1,active
11,COC(=O)CC1C2(C)CC34OC5(C)OC6(C7C(=C(O)C(C)C)C(=O)OC(c8ccoc8)C7(C)C(OC(C)=O)C(OC(C)=O)C6(O5)C13C)C(OC(C)=O)C4(O)C2OC(=O)C(C)C (stereo not drawn),inactive
12,C[C@@H]1CN([C@@H](C)CO)C(=O)c2cc(NC(=O)Nc3ccc4c(c3)OCO4)ccc2O[C@@H](C)CCCCO[C@@H]1CN(C)S(=O)(=O)c1cccs1,inactive
13,Cc1ccc(OCc2ccc(Cl)cc2)c(C(C)(C)C)c1,inactive
14,COCC(=O)Nc1ccc2c(c1)[C@@H]1C[C@@H](CC(=O)N3CCOCC3)O[C@@H](CO)[C@@H]1O2,inactive
15,CC(C)NC(=O)N(C)C[C@@H]1Oc2ccc(NC(=O)Nc3ccc4c(c3)OCO4)cc2CC(=O)N([C@H](C)CO)C[C@H]1C,inactive
16,Cc1noc(C)c1S(=O)(=O)N(C)C[C@H]1OCCCC[C@H](C)Oc2ccc(N(C)C)cc2C(=O)N([C@H](C)CO)C[C@@H]1C,inactive
17,Cc1ccc(S(=O)(=O)Nc2ccc3c(c2)CC(=O)N([C@H](C)CO)C[C@@H](C)[C@@H](CN(C)Cc2ccc(Oc4ccccc4)cc2)O3)cc1,active
18,C[C@H]1CN([C@@H](C)CO)C(=O)c2cc(NC(=O)c3ccncc3)ccc2O[C@H]1CN(C)S(=O)(=O)c1ccccc1,inactive
19,C[C@@H]1CN([C@H](C)CO)C(=O)c2cccc(NC(=O)Nc3ccc(C(F)(F)F)cc3)c2O[C@H]1CN(C)C(=O)Nc1ccc(C(F)(F)F)cc1,inactive
20,C[C@H](CO)N1C[C@H](C)[C@H](CN(C)Cc2ccc(Cl)c(Cl)c2)Oc2ccc(NC(=O)Nc3ccc(C(F)(F)F)cc3)cc2C1=O,active
21,CCS(=O)(=O)Nc1ccc2c(c1)C(=O)N(C)[C@H]1CC[C@@H](CC(=O)NCCOC)O[C@H]1CO2,inactive
22,NC(=O)NCC#Cc1ccc2c(c1)[C@]1(C(=O)N2)[C@H](c2ccccc2OCCO)N2[C@H](c3ccccc3)[C@H](c3ccccc3)OC(=O)[C@H]2[C@@H]1C(=O)O,inactive
23,C[C@H](CO)N1C[C@H](C)[C@H](CN(C)S(=O)(=O)c2ccc(F)cc2)OCCCC[C@H](C)Oc2ccc(NC(=O)Cc3ccccc3)cc2C1=O,inactive
